Activity increase over dofetilide control, less the hit threshold data for 52 compounds are collected here from PubChem BioAssay AID1835 (Johns Hopkins Ion Channel Center, 2009).

In all, about 2,400 compounds went through this assay and about 750 (31%) were called active. Some of the results follow. Values without a mark were called inactive.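 Rule for the calls: active = median signal gain over dofetilide-blocked control wells reaching their mean plus 3 SD, so readout 1 at least 0; inactive = the rest.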

The target in this experiment is Voltage-gated inwardly rectifying potassium channel KCNH2 (Homo sapiens) (UniProt Q12809). As to the kind of experiment: modulators restoring hERG flux under dofetilide – cell-based, thallium flux, duplicate retest, dofetilide IC70, confirmation (AID 1835). The note with it: hERG cell line, FluxOR thallium flux, dofetilide-blocked; at 10 µM; hits give high values.
Chain of Voltage-gated inwardly rectifying potassium channel KCNH2 (Homo sapiens) (Q12809 whole entry, looked up): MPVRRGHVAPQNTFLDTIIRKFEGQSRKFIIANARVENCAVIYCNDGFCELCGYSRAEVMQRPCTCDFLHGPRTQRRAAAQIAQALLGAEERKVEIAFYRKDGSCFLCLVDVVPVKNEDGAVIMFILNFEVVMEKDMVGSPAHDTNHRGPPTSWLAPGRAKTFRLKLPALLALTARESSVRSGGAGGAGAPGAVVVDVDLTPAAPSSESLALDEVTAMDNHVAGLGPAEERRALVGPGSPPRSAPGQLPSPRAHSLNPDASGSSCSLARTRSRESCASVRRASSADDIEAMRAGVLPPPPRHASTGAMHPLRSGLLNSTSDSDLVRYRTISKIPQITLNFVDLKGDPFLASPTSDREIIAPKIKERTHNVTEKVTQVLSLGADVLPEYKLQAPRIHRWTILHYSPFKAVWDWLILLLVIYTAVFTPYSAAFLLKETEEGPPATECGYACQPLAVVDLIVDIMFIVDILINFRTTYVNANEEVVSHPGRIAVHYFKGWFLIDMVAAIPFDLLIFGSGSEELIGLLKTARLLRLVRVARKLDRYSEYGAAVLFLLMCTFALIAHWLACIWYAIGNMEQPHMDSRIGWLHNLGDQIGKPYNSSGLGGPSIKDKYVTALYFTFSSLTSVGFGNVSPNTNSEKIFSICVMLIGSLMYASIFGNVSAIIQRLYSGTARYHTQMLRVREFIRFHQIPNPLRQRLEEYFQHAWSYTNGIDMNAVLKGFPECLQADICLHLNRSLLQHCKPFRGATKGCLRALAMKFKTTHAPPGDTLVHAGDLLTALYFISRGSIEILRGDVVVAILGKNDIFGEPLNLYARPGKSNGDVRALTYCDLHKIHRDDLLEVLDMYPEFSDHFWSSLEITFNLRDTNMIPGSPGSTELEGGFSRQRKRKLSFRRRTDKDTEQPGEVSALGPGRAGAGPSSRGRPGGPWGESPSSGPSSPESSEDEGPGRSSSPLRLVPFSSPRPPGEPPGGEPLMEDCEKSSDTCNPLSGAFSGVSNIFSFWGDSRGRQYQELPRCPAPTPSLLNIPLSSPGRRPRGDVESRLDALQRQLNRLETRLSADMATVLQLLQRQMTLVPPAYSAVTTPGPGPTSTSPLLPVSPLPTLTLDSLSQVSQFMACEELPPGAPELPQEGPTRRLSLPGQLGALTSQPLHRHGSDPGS
`CCCOc1ccc(CN(CCC#N)C(=S)NC(=O)c2ccccc2)cc1`: the activity increase over dofetilide control, less the hit threshold is 9% (active).
In the case of `CCCCNC1=CC(=O)C(=O)c2ccccc21`, the activity increase over dofetilide control, less the hit threshold was -9%.
The result for `CNC(=O)c1[nH]cnc1C(=O)Nc1ccccn1` reads -18%; that for `CCOC(=O)C(C)Sc1nc2c(c(-c3cccs3)c1C#N)CCC2` (configuration not stated), 1% (active); that for `O=C(NC(=S)Nc1cccc(Cl)c1N1CCCCC1)c1cccs1`, -10%.
The figure for `O=C1OCCC1Sc1nc2ccccc2c(=O)n1Cc1ccc(F)cc1` (configuration not stated) is 9% (active); for `CNC(=O)c1ccc(NC(=O)CN2c3cccc4cccc(c34)S2(=O)=O)cc1` it is 61% (active).
The figure for `CCC(=O)N(CC)c1nc(-c2ccc(OC)cc2)cs1` is 17% (active); for `CCC(=O)N1CCN(c2nc(CC)nc3sc4c(c23)CCCC4)CC1` it is -30%.
Consider `O=C(Nc1ncc(Br)s1)C(Cc1ccccc1)n1cccc1` (configuration not stated), for which the activity increase over dofetilide control, less the hit threshold was 22% (active).
In the case of `Cc1ccc(C(C)NC(=O)C2CCCC2)cc1C` (configuration not stated), the activity increase over dofetilide control, less the hit threshold was 4% (active).
The figure for `CCCCSc1nnc(CCC)n1N` is -21%; for `COc1ccccc1NC(=O)C(=O)NNC(=O)COc1ccc2ccccc2c1` it is 94% (active).
The result for `CC1CCC(N2CCN(C(=O)c3ccccc3F)CC2)CC1` (configuration not stated) reads -6%.
The figure for `COc1cc(CNn2nnnc2N)ccc1OCC(=O)NC(C)(C)C` is -15%; for `Cc1ccc(NN=Nc2nc3c([nH]2)c(=O)n(C)c(=O)n3C)cc1` it is -6%.
For `Cc1ccc(CS(=O)(=O)c2ncc(Cl)c(C(=O)Nc3nnc(C)s3)n2)cc1`, the activity increase over dofetilide control, less the hit threshold is -19%.
Turning to `COc1ccccc1-n1cnc2sc(C)c(C)c2c1=O`, the activity increase over dofetilide control, less the hit threshold was -6%.
The result for `CCOC(=O)c1cnn(-c2nc(SC)nc3sc4c(c23)CCCC4)c1N` reads -1%; that for `CCCOc1ccc(C(=O)NNC(=S)NC(=O)c2ccccc2)cc1`, -36%; that for `C=CCNC(=S)Nc1sc2c(c1C(=O)OCC)CC(C)(CC)OC2` (configuration not stated), 15% (active).
The figure for `COC(=O)c1sccc1NC(=S)N1CC(C)CC(C)C1` (configuration not stated) is -15%.
For the compound `CNC(=O)CSc1nnc(-c2ccco2)n1-c1ccccc1`, the activity increase over dofetilide control, less the hit threshold was -14%.
The result for `O=C(CSc1nc2ccc(NC(=O)c3ccccc3C(=O)O)cc2s1)Nc1c(Cl)cccc1Cl` reads 0%; that for `O=C(c1cc2c(s1)-c1ccccc1OC2)N1CCCC1`, 0%.
The figure for `COc1ccc2nc(N3CCCCC3)c(/C=C3\SC(=S)NC3=O)cc2c1` is 3% (active).
The result for `CN(CCc1ccccn1)C(=O)CCC1CCCN(C(=O)c2ccsc2)C1` (configuration not stated) reads -5%.
Regarding `O=C(NC(=S)Nc1ccccc1Br)c1ccco1`, the activity increase over dofetilide control, less the hit threshold is -1%.
The figure for `O=C(NC(=S)Nc1nc2c(s1)CSc1ccccc1-2)c1ccccc1` is 21% (active); for `O=c1c(O)c(-c2cccs2)oc2ccc(Cl)cc12` it is 92% (active); for `COc1cccc2sc(Nc3nnc(-c4ccccc4Cl)o3)nc12` it is 16% (active).
The result for `CCc1ccc(C(=O)CSc2nc3ccccc3c(=O)[nH]2)cc1` reads -16%; that for `O=C1C=C(c2ccccc2)OC(=O)C1C(=O)c1ccccc1` (configuration not stated), -4%.
As to `CCOC(=O)c1ccc(NC(=O)Cn2nnc(-c3ccccc3)n2)cc1`, the activity increase over dofetilide control, less the hit threshold was -19%.
The figure for `O=C1CCCN1C(=O)COc1ccccc1[N+](=O)[O-]` is -13%; for `O=[N+]([O-])c1ccc(Cl)c(/C=N/Nc2nc(N3CCOCC3)nc(N3CCOCC3)n2)c1` it is -18%; for `COc1ccc(/C=C/C(=O)Nc2ccccc2C(=O)O)cc1OC` it is 18% (active).
The figure for `O=S(=O)(Nc1ccc(Cc2ccncc2)cc1)c1ccc(Cl)c(Cl)c1` is -6%; for `O=C(/C=C/c1ccccc1)Nc1ccc(C(=O)N2CCCCC2)cc1` it is -14%; for `Oc1ccc(/C=N/Nc2nccnc2Cl)c(O)c1` it is 8% (active).
The result for `Cc1sc2ncnc(SCC(=O)c3ccc(O)cc3O)c2c1C` reads 2% (active).
Consider `CC1=NN(C(=O)c2ccc(Cl)cc2)C(O)(c2ccccc2)C1` (configuration not stated), for which the activity increase over dofetilide control, less the hit threshold is -11%.
The result for `COc1ccc(C(=O)O)cc1S(=O)(=O)Nc1cccc(C(F)(F)F)c1` reads -4%.
The result for `COc1ccc(CCNC(=O)CSc2ccc3nnc(CCNC(=O)c4ccccc4)n3n2)cc1OC` reads -13%.
For the compound `Cc1ccc(S(=O)(=O)Nc2c(C)[nH]c(=O)[nH]c2=O)cc1C`, the activity increase over dofetilide control, less the hit threshold was -13%.
The figure for `C[n+]1ccccc1/C=C/c1c(F)cccc1F` is -2%; for `Cc1ccc(C(=O)Nc2nc(=O)n(C)s2)cc1` it is -1%; for `FC(F)(F)c1cnc2c(c1)[nH]c(=S)n2-c1ccc(Cl)cc1` it is 21% (active).
The figure for `CC(C)(C)c1csc(NNC(=O)c2ccc(Cl)cc2)n1` is -3%; for `Cc1ccc2c(CN3CCOCC3)cc(=O)oc2c1` it is -14%.
The result for `CCC1(C)Cc2c(sc3[nH]c(=S)n(Cc4ccccc4)c(=O)c23)CO1` (configuration not stated) reads 30% (active); that for `CC(=O)c1c(C)nc(C)nc1NC(=O)C(C)C`, -16%.
